# Tests used:
# Details in all cases: concentration: 1 μM, replicates: in singlicate; n = 1
# [1] = test system: CAMK2D
# [2] = test system: CAMK2G
# [3] = test system: CAMK4
# [4] = test system: CAMKK1
# [5] = test system: CAMKK2
# [6] = test system: CASK
# [7] = test system: T1, CDC2L1
# T1 construct: gene CDK11B
# [8] = test system: CDC2L2
# [9] = test system: T2, CDC2L5
# T2 construct: gene CDK13
# [10] = test system: T3, CDK11
# T3 construct: gene CDK19
# [11] = test system: CDK2
# [12] = test system: CDK3
# [13] = test system: CDK4-cyclinD1
# [14] = test system: CDK4-cyclinD3
# [15] = test system: CDK4
# [16] = test system: CDK5
# [17] = test system: CDK7
# [18] = test system: CDK8
# [19] = test system: CDK9
# [20] = test system: CDKL1
# 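Further: KINOMEscan kinase panel screen.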
Structure (SMILES),%Inh [1] [%],%Inh [2] [%],%Inh [3] [%],%Inh [4] [%],%Inh [5] [%],%Inh [6] [%],%Inh [7] [%],%Inh [8] [%],%Inh [9] [%],%Inh [10] [%],%Inh [11] [%],%Inh [12] [%],%Inh [13] [%],%Inh [14] [%],%Inh [15] [%],%Inh [16] [%],%Inh [17] [%],%Inh [18] [%],%Inh [19] [%],%Inh [20] [%]
O=C(Nc1n[nH]c2nc(-c3ccco3)c(Br)cc12)c1ccc(CN2CCCC2)cc1.O=C(O)[C@H](O)[C@@H](O)C(=O)O [SB-742352],0,0,0,0,0,0,0,0,0,0,0,0,0,0,0,0,0,0,0,24
N#Cc1ccc(Oc2ccc(Nc3ncnc4cc[nH]c34)cc2Cl)cc1,13,10,3,6,11,0,14,10,0,3,6,2,11,6,0,0,27,13,17,27
Cc1ccc(C)c(NC(=O)NCCNc2ccnc(Nc3ccc(F)cc3)n2)c1 [GSK1379878],18,21,0,0,2,0,0,17,0,6,0,0,0,0,43,0,0,29,0,0
COC(=O)c1cccc(NC(=O)NCCNc2ccnc(Nc3ccc(F)cc3)n2)c1 [GSK1379883],0,17,0,11,6,0,0,20,0,16,0,2,0,0,34,0,0,8,0,3
CCn1c(-c2ccncc2)nc2cnccc21 [SB-735216],0,0,0,0,4,5,9,0,28,18,5,1,0,0,45,0,6,0,0,12
O=C(c1ccc(-c2cc(-c3c[nH]nc3-c3ccccn3)ccn2)cc1)N1CCCC1 [GW792479],3,56,0,23,46,21,0,7,15,5,19,72,22,0,0,38,0,63,2,57
Clc1ccc(-c2cc(-c3c[nH]nc3-c3ccccn3)ccn2)cc1 [GW681251],0,8,0,0,0,44,0,0,0,0,22,42,7,0,0,0,0,11,0,15
Nc1nc(-c2ccc3c(N)n[nH]c3c2)cc(N2CCC[C@@H](C(=O)Nc3ccccc3)C2)n1.O=C(O)C(F)(F)F.O=C(O)C(F)(F)F [GSK2288359],0,22,0,11,16,5,0,19,0,0,0,0,0,0,0,0,0,23,0,15
FC(F)(F)c1ccc(-c2cc(-c3c[nH]nc3-c3ccccn3)ccn2)cc1 [GW599550],12,27,0,11,23,0,0,26,0,17,2,20,11,0,35,0,0,32,0,2
CN1c2ccc(-c3ccc(C(=O)NCCO)cc3)cc2-c2[nH]ncc2S1(=O)=O,24,21,0,22,37,48,0,0,2,11,2,0,20,12,0,0,32,0,0,22
Fc1ccc(Nc2nccc(-c3c(-c4ccc(Cl)cc4)nn4ncccc34)n2)cc1F [GW829058],0,2,0,2,5,26,6,11,30,18,13,18,62,12,19,34,42,0,12,17

# — article PMC5540273 (PLoS ONE, 2017)
